# MITF TRPM1 HTS: activators of MITF-driven TRPM1 promoter reporter, primary screen, cell-based, SK-MEL-5, luciferase, single point; SK-MEL-5 TRPM1-promoter luciferase, 24 h; % of positive control, neutral wells = 0; activation, % at 12.5 µM; 300,000 tested, 0.75% active;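 active means mean activation of at least 80% with every replicate also reaching 80%; inconclusive means mean reaches 80% but some replicate falls short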;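 further: 0% = neutral control wells and 100% = parthenolide positive control wells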
# APOBEC3A inh: APOBEC3A ssDNA deaminase inhibitors, primary screen, selectivity assay for APOBEC3G inhibitor project, biochemical, FAM/TAMRA oligo cleavage fluorescence; 330,000 tested, 0.41% active; inhibition, % at 20 µM; recombinant A3A, FAM/TAMRA ssDNA deamination fluorescence;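 active means at least 40% inhibition at 20 µM here, with at most 30% in a related deaminase screen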;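 further: plate controls were A3A with DMSO for no effect and wells lacking A3A enzyme for full effect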
# Target sequence (P31941 whole entry, looked up): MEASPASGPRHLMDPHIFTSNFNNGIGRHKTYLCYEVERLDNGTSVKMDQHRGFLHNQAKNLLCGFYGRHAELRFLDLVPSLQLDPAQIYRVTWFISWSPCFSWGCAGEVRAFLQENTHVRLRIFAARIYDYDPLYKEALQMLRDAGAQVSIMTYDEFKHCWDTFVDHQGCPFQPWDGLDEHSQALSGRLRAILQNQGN
# PHOSPHO1 block: PubChem AID 1565 | Phosphoethanolamine/phosphocholine phosphatase (Homo sapiens), Q8TCT1 | recombinant PHOSPHO1, absorbance phosphatase assay | inhibition, % at 13.3 µM | 290,000 tested, 1.1% active; in the data active means inhibition above about 60%
# Wnt bcat act: Wnt/beta-catenin pathway activators, primary screen, cell-based, plate reader, single point; Wnt/beta-catenin reporter cell assay, activator; activation, % at 9.35 µM; 300,000 tested, 1.2% active; in the data active means activation above about 30%, passing the limit was not always enough; inconclusive means no clear call, values can overlap the other calls;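 further: 0% = neutral control wells and 100% = positive control wells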
# esBAF inh: Bmi1 luciferase reporter increase in mESCs, primary screen, esBAF inhibitor project, mouse ES cells, Bmi1 luciferase knock-in, single point. 24 h; 100% = twice the neutral-well signal. reporter increase, % at 12.5 µM. 350,000 tested, 2% active. AID 602393, 2012; in the data active means activation above about 40%; inconclusive means no clear call, values can overlap the other calls;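 further: 0% = median of the plate's neutral control wells and 100% = double that signal; a rise in the Bmi1 reporter signal indicates esBAF inhibition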
# APOBEC3G inh: APOBEC3G DNA deaminase inhibitors, primary screen, biochemical, fluorescence, single-stranded DNA substrate, uHTS. DNA dC->dU-editing enzyme APOBEC-3G (Homo sapiens), Q9HC16. recombinant A3G, ssDNA deamination FAM/TAMRA fluorescence. AID 493012, 2011. inhibition, % at 20 µM. 330,000 tested, 0.28% active;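 active means inhibition of at least 40% at 20 µM, with no more than 30% in the related APOBEC3A deaminase screen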;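 further: plate controls were DMSO wells with A3G for no effect and wells lacking A3G enzyme for full effect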
# Target sequence (Q9HC16 whole entry, looked up): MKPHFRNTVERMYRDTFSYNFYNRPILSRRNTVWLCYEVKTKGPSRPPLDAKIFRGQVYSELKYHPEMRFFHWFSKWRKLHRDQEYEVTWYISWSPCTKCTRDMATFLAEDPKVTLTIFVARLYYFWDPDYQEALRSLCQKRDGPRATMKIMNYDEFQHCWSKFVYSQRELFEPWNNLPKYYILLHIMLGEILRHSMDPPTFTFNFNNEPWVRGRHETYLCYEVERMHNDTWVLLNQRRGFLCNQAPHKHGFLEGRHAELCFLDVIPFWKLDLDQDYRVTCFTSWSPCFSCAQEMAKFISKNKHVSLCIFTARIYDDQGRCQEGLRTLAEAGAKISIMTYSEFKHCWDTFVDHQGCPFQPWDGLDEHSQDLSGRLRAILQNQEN
# * hit, by the source's call; ? = inconclusive; · = no result given. This is a sample that favours compounds with a hit; in the whole collection about 3.6% have one here.
SMILES,MITF TRPM1 HTS,APOBEC3A inh,PHOSPHO1 block,Wnt bcat act,esBAF inh,APOBEC3G inh
CC1CCC(NC(=O)C(=O)Nc2ccc3c(c2)OCO3)CC1 (stereo not given),63.5,0.2,36.6,31.9*,56.1*,1.1
CNc1nn(-c2cccc(Cl)c2)nc1N,56.7,-0.5,-20.5,·,62.0*,-7.9
CC(=O)Nc1ccc(C(=O)NCC(c2ccco2)N(C)C)cc1 (stereo not given),-6.6,1.7,35.2,0.9,·,-7.5
CC=Cc1ccc2n(c1=O)C[C@@H]1[C@@H](CO)[C@H](C(=O)Nc3ccc(-c4ccccc4)cc3)N(CCC)[C@H]21 (mixture of isomers),·,·,·,·,3.3,·
C[C@@H]1CCCCO[C@H](CN(C)Cc2ccc(Cl)c(Cl)c2)[C@@H](C)CN([C@@H](C)CO)C(=O)c2cc(NC(=O)Nc3cccc4ccccc34)ccc2O1,·,·,·,·,-10.2,·
CO[C@@H]1CN(C)C(=O)c2ccc(NC(=O)Cc3ccccc3)cc2OC[C@H](C)N(C)C[C@@H]1C,·,·,·,·,4.3,·
Cc1ccccc1Cn1nnc(C(=O)Nc2ccc3c(c2)OCCO3)c1N,91.4*,0.3,·,45.9*,67.6*,-7.5
COc1ccc2c(c1)Cc1sc(NC(=O)c3ccco3)nc1-2,65.4,-3.0,-107.1,·,46.0*,-0.3
COc1ccc2oc(=Nc3ccc(C(=O)O)cc3)c(C(=O)NCc3ccco3)cc2c1,20.2,-4.7,-0.8,-0.2,·,-11.2
O=C(Nc1ccc(F)c(Cl)c1)c1cc(C2CCCN(S(=O)(=O)c3ccccc3)C2)on1 (stereo not given),·,·,·,-1.6,10.1,·
COc1ccc(S(=O)(=O)N(C)C[C@@H]2Oc3ccc(NS(=O)(=O)c4cccs4)cc3C(=O)N([C@H](C)CO)C[C@@H]2C)cc1,·,·,·,·,0.3,·
CCCN1[C@@H]2Cn3c(ccc(C4=CCCC4)c3=O)[C@H]1[C@@H](C(=O)N(C)C)[C@@H]2CO,·,·,·,·,3.4,·
N#Cc1ccsc1NC(=O)CN1C(=O)NC2(CCCC2)C1=O,-0.7,8.9,·,8.1,45.4*,10.3
COc1cccc(NC(=O)c2cccc(C)c2[N+](=O)[O-])c1,30.6,-1.6,-11.4,33.4*,·,0.0
CN1C(=O)c2cc(NC(=O)c3cccs3)ccc2OC[C@H]2O[C@@H](CC(=O)NCC3CC3)CC[C@H]21,·,·,·,·,0.2,·
O=C(Nc1ccccc1Cl)C(=O)c1cn(CC(=O)N2CCOCC2)c2ccccc12,83.2*,-2.2,27.6,38.8*,52.1*,-3.3
CCC(=O)N1[C@@H]2CN(C(=O)Nc3ccccc3Cl)c3ccccc3[C@@H]2[C@@H]1CO,·,·,·,·,3.4,·
Cc1noc(C)c1S(=O)(=O)Nc1ccc2c(c1)C(=O)N([C@H](C)CO)C[C@H](C)[C@@H](CN(C)C(=O)Nc1ccc3c(c1)OCO3)OCCCC[C@H](C)O2,·,·,·,·,3.5,·
Cc1ccc(OCC(=O)NCC(=O)Nc2ccc(F)cc2)c([N+](=O)[O-])n1,6.7,-2.6,0.8,-1.5,-3.0,-3.1
CSCCC(=O)N1C(C)CCCC1C(=O)O (stereo not given),3.2,0.4,23.1,·,-11.4,0.5
COc1ccccc1S(=O)(=O)N[C@@H]1CC[C@@H](CCNC(=O)C2CCCC2)O[C@@H]1CO,·,·,·,·,2.3,·
Cc1cc(Cl)c(OCCCN(C)C)c(Br)c1,1.2,-1.0,62.7*,-1.0,-9.4,3.2
CCOC(=O)C1=C(CP(=O)(c2ccccc2)c2ccccc2)NC(=O)NC1c1ccc(Cl)cc1 (stereo not given),-6.5,3.2,-1.8,-6.1,0.1,2.7
CCn1c(NC(=O)c2ccccc2)nc2ccccc21,·,-2.1,23.7,31.5*,·,-5.9
O=c1c2ccccc2nc2n1CCc1c-2[nH]c2ccccc12,39.0,1.8,·,40.7*,27.5,-0.1
SMILES,MITF TRPM1 HTS,APOBEC3A inh,PHOSPHO1 block,Wnt bcat act,esBAF inh,APOBEC3G inh
CC(C)c1ccc(-c2csc(NC(=O)c3cccs3)c2C(=O)O)cc1,6.3,3.1,-9.7,11.7,51.7*,-5.5
CC(=O)Nc1nc2cc3c(cc2s1)OCCO3,·,-2.2,9.9,?,10.9,-5.4
O=C(CSc1nc2ccccc2[nH]1)N1CCN(c2ccccc2)CC1,·,2.9,24.9,0.7,12.0,5.2
O=C(Cn1cnc2sc3c(c2c1=O)CCCC3)NCC(=O)Nc1ccc(F)cc1F,17.5,2.8,64.9*,-1.1,-3.3,2.9
Cn1c(CC(=O)NN)c(Sc2ccccc2)c2ccccc21,-2.1,0.8,17.5,-1.4,-8.3,-6.8
O=c1c2ccccc2nc2sc(Nc3cccc(Cl)c3)nn12,36.7,-2.5,·,21.8,46.1*,2.4
C[C@H](CO)N1C[C@H](C)[C@H](CN(C)C(=O)Nc2ccc(C(F)(F)F)cc2)Oc2c(NC(=O)Nc3ccccc3)cccc2C1=O,·,·,·,·,5.7,·
COc1ccc(CN(CC2CCCO2)S(=O)(=O)c2ccc(C(=O)O)cc2)cc1OC (stereo not given),8.6,-2.4,97.1*,·,1.9,-4.1
CC(=O)c1ccc(OCc2ccccc2)c(C)c1O,76.7,0.0,-11.1,30.8*,69.1*,-4.6
COc1ccccc1C1C(C#N)=C(N)N(N(C)C)C2=C1C(=O)CC(C)(C)C2 (stereo not given),-3.6,-3.0,24.2,40.3*,-0.8,-9.2
O=C(Nc1cccc(O)c1)c1ccc(Br)c(S(=O)(=O)N2CCCCC2)c1,32.8,-0.5,-18.5,-10.6,65.7*,-5.3
CC(C)C1Oc2ccccc2C(=O)N(CC(=O)c2ccc3c(c2)OCCO3)C1=O (stereo not given),58.4,-4.7,18.3,33.4*,71.4*,-6.1
Cc1[nH]c2ccc(-c3n[nH]c(=S)n3C)cc2c1C,-7.1,-7.0,98.1*,-2.7,14.2,30.8
COc1ccccc1CN1[C@@H]2Cn3c(cccc3=O)[C@H]1[C@@H](C(=O)N1CCc3ccccc3C1)[C@@H]2CO,·,·,·,·,0.4,·
Clc1cccc(Nc2ncnc3ccc(Br)cc23)c1,-7.4,2.4,62.0*,-8.9,-1.3,-2.0
O=C(Nc1ccc(N2CCN(C(=O)c3ccco3)CC2)cc1)c1ccccc1F,18.0,0.4,17.9,·,·,-0.2
